# Measurements published in PubChem BioAssay (NCATS).
# Inconclusive results are not listed. Entries that show only a call come without a potency. Calls of active or inactive are those of the source. Calls follow the shape of the dose curve; as a rule, active = well fitted inhibition curve with a large enough effect; inconclusive = small, poorly fitted or top-dose-only effect; inactive = flat fitted curve, though single readings scatter.
# Experiment: Cytometry Cell-Based qHTS for Inhibitors of the mTORC1 Signaling Pathway in MEF cells (AID 2668);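 also: Tsc2-/- p53-/- mouse embryonic fibroblasts stably re-expressing wild-type Tsc2; percent cells positive for phospho-rpS6 Ser235/236 relative to propidium iodide stain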
# Conditions: mTORC1 pathway readout; series mostly up to 38.3 µM
# Excerpt: NIH Molecular Libraries Probe Production Centers Network [MLPCN]
# NIH Chemical Genomics Center [NCGC]
# Assay Submitter (PI): Blenis, John; Hoffman, Greg; Harvard University
# NCGC Assay Overview: The mammalian target of rapamycin (mTOR) is an intracellular serine/threonine kinase Aberrant regulation of mTOR signaling plays a causative role in a number of human diseases, including cancer, benign tumors such as lymphangioleiomyomatosis (LAM) and Tuberous Sclerosis Complex (TSC), and metabolic diseases such as diabetes and obesity. This project aims to identify inhibitors of ribosomal protein S6 (rpS6) phosphorylation. The phosphorylation of rpS6 is a key event downstream of mTOR activation. The assay uses a phospho-specific antibody of phospho-rpS6 to detect inhibitors of mTOR activation. Mutations in the Tsc1 and Tsc2 genes are the underlying genetic lesions responsible for TSC, causing constitutive activation of the mTORC1 pathway and leading to profound effects on cell metabolism. Aberrant metabolism in cancer has recently received significant attention as a target to develop therapeutic agents in the treatment of cancer.1 As Tsc2-/- cells have lost the ability to respond to energy and growth factor deprivation, these cells are unable to properly down regulate cellular biosynthetic processes in response to metabolic stress, and are thus extremely sensitive to glucose deprivation-induced death.2 A central goal of this project is to explore the unique cell survival and metabolic properties of cells with Tsc1 or Tsc2 by screening for compounds that selectively target the Tsc2-/- MEFs by screening both Tsc2-/- and WT MEF cell lines. We hope to better understand these aspects of TSC physiology in order to exploit them for therapeutic benefit.
# NCGC Acumen Assay Protocol:
# For quantitative high throughput analysis of mTORC1 signaling, we developed a cell-based assay for immuno-fluorescence based detection of rpS6 phosphorylation on the Acumen Explorer that will be used a platform for the primary small molecule screen. Mouse embryonic fibroblasts (MEFs) are cultured in 1536-well plates using DMEM + 10% FBS. Twenty-four hrs after plating, test compounds (solubilized in DMSO) are delivered and incubated with the cells for 24 hrs at 37 degree Celsius. Following the incubation, media with compound is aspirated and the cells are fixed in 4% paraformaldehyde (PFA) containing PBS + 0.2% TX-100. Next, PFA is aspirated, cells are washed two times with PBS plus 0.2% TX-100 and the cells are blocked for 1 hr at room temperature (blocking buffer: LiCOR Blocking Buffer plus 0.2% TX-100). This is followed by aspiration and staining with Alexa-488 conjugated-phospho-rpS6 Ser235/236 antibody for 2 hours at room temperature (Cell Signaling Technology # 4803, 1:50 dilution in blocking buffer). Cells are washed two times with PBS plus 0.2% TX-100, and stained with 10 uM propidium iodide (PI) for 20-25 minutes for cell number measurement (1:500 dilution of Hoescht staining is also added for IN Cell imaging). The plates are scanned on the Acumen Explorer laser scanning instrument (TTP Labtech) using the 488nm laser for simultaneous excitation of the Alexa-488 and PI. The fluorescence emission from the Alexa-488 conjugated rpS6 phospho-235/236 antibody staining is selected using a […] band pass filter. Fluorescence emission from the PI stain is selected using a 575-640 nm band pass filter. The normalized phospho-S6 staining is calculated as the ratio of the integrated Alexa 488 intensity divided by the integrated PI intensity for the single concentration rapamycin control (7.5 nM) and DMSO columns. […] Inhibition of the pathway is defined based on the normalized phospho-S6 intensity in rapamycin treated cells. […]
row,SMILES,Potency
1,O=c1[nH]c(=S)[nH]c(-c2ccccc2)c1Cc1c(O)ccc2ccccc12,inactive
2,COC(=O)C(N)Cc1ccc(Cl)cc1 (stereo not given),inactive
3,CCCCCCCCCC[Si](C)(C)CCC(=O)NC(Cc1ccc(C)cc1)c1ccccc1 (stereo not given),inactive
4,OC[C@H]1O[C@H](n2cnc3c(N[C@H]4CCC[C@@H]4O)ncnc32)[C@H](O)[C@@H]1O,inactive
5,CCCCOc1cc(CC2CNC(=O)N2)ccc1OC (stereo not given),inactive
6,O=c1onc2cnc3ccccc3n12,inactive
7,CCC(=O)N1CCN(C(=O)c2ccccc2)CC1,inactive
8,CC(/C=C/c1cccc(Oc2ccc(F)cc2)c1)N(O)C(N)=O (stereo not given),inactive
9,Nc1ccc(-c2ccc3ccccc3n2)cc1,inactive
10,C[C@@]1(C2CCCC2)Cc2cc(OCC(=O)O)c(Cl)c(Cl)c2C1=O,inactive
11,Cn1cc(C(F)(F)F)nc1-c1ccc(OCC(O)CNCCOc2ccc(O)c(C(N)=O)c2)cc1 (stereo not given),inactive
12,CC(C)NC[C@H](O)COc1ccc(CC(N)=O)cc1,inactive
13,CCN(CC)CCOC(=O)c1cc(Cl)c(N)cc1OC,inactive
14,CCCCC[C@H](CC(=O)NO)C(=O)N[C@H](C(=O)N1CCC[C@H]1CO)C(C)C,inactive
15,N[C@@H](CS(=O)O)C(=O)O,inactive
16,CC(=O)SC1CC2=CC(=O)CC[C@]2(C)C2CC[C@@]3(C)C(CC[C@@]34CCC(=O)O4)C12 (stereo not given in full),inactive
17,CCCC(=O)NCCc1c2n(c3ccc(OC)cc13)CCCc1ccccc1-2,inactive
18,CC(=O)NNC(=O)N1Cc2ccccc2Oc2ccc(Cl)cc21,inactive
19,N=S(=O)(O)Cc1noc2ccccc12,inactive
20,COc1cccc(OC)c1OCCNCC1CSc2ccccc2O1 (stereo not given),inactive

row,SMILES,Potency
1,CN1CCC2(CCN3CCc4c(oc5ccccc45)C3C2)N(C)C1=O (stereo not given),inactive
2,NCCS(=O)O,inactive
3,CN(C)CCC(c1ccc(Br)cc1)c1ccccn1 (stereo not given),inactive
4,CC1C(=O)N(C)C(=O)c2nc[nH]c21 (stereo not given),inactive
5,CC(N)(Cc1ccc(O)c(O)c1)C(=O)O (stereo not given),inactive
6,O=C(O)CCC/C=C\C[C@@H]1[C@@H](/C=C/[C@H](O)C2Cc3ccccc3C2)[C@@H](F)C[C@@H]1O,inactive
7,O=C(OCCN1CCOCC1)C1(c2ccccc2)CCCCC1,inactive
8,C[C@@H](NCCc1ccc(O)cc1)[C@@H](O)c1ccc(O)cc1,inactive
9,CCN(c1nc(N)c(C(=O)N=C(N)N)nc1Cl)C(C)C,inactive
10,COc1cc(/C=C(\C#N)C(=O)Nc2nnc(C(F)(F)F)s2)ccc1OCc1ccc(C(F)(F)F)cc1C(F)(F)F,inactive
11,NC(N)=[N+]1CCc2ccccc2C1,inactive
12,N[C@H]1CONC1=O,inactive
13,N[C@@H](Cc1ccc(F)cc1)C(=O)O,inactive
14,NC1(C(=O)O)CCCCC1,inactive
15,Oc1cc(O)c2c(c1)O[C@H](c1ccc(O)c(O)c1)[C@@H](O)C2,inactive
16,C[C@H](NC(=O)/C(C#N)=C/c1ccc(O)c(O)c1)c1ccccc1,inactive
17,NCC(O)(CS(=O)(=O)O)c1ccc(Cl)cc1 (stereo not given),inactive
18,Nc1ncnc2c1ncn2C1CCCO1 (stereo not given),inactive
19,CCCCCCC(=O)OC1CC(C)(C)NC(C)(C)C1,inactive
20,C=C1C[C@@]23CC[C@H]4[C@@](C)(CCC[C@@]4(C)C(=O)OC4OC(CO)C(O)C(O)C4O)[C@@H]2CC[C@]1(OC1OC(CO)C(O)C(O)C1OC1OC(CO)C(O)C(O)C1O)C3 (stereo not given in full),inactive
